log2 fold change data for 34 targets are collected here from the supplement of paper PMC10849652.

Targets with a hit are over-represented here; the source holds about 7,900 in all. About 0.6% of all pairs of compound and target were hits. Unmarked numbers belong to inactive results.

Chain of UniProt P09105 (P09105 whole entry, looked up): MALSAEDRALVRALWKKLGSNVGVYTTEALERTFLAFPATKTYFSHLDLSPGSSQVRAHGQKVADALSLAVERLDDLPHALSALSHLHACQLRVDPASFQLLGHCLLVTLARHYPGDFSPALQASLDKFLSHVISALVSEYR
Chain of UniProt P49841 (P49841 whole entry, looked up): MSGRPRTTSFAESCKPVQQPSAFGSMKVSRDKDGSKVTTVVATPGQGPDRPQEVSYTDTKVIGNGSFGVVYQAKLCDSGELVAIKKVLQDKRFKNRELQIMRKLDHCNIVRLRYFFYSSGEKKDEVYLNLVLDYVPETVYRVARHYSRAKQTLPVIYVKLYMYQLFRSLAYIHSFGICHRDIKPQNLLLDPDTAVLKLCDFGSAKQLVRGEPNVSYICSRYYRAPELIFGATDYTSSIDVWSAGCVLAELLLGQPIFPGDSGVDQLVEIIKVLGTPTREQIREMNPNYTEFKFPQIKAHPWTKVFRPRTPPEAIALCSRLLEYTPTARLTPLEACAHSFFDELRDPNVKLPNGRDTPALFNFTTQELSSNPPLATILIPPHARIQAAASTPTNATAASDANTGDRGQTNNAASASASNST
Chain of UniProt P15260 (P15260 whole entry, looked up): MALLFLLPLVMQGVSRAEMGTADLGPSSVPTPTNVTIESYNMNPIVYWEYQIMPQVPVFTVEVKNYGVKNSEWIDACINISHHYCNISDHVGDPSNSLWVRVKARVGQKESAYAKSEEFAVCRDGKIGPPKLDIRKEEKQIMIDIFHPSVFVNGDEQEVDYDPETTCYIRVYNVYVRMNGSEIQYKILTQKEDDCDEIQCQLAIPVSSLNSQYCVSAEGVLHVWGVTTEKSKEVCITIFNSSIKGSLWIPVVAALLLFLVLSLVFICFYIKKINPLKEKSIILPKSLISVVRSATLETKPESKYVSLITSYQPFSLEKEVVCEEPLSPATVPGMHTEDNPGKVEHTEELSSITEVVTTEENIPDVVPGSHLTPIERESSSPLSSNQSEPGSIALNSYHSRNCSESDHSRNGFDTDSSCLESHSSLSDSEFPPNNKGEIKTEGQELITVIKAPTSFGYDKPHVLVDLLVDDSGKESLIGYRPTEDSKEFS
Chain of UniProt Q14527 (Q14527 whole entry, looked up): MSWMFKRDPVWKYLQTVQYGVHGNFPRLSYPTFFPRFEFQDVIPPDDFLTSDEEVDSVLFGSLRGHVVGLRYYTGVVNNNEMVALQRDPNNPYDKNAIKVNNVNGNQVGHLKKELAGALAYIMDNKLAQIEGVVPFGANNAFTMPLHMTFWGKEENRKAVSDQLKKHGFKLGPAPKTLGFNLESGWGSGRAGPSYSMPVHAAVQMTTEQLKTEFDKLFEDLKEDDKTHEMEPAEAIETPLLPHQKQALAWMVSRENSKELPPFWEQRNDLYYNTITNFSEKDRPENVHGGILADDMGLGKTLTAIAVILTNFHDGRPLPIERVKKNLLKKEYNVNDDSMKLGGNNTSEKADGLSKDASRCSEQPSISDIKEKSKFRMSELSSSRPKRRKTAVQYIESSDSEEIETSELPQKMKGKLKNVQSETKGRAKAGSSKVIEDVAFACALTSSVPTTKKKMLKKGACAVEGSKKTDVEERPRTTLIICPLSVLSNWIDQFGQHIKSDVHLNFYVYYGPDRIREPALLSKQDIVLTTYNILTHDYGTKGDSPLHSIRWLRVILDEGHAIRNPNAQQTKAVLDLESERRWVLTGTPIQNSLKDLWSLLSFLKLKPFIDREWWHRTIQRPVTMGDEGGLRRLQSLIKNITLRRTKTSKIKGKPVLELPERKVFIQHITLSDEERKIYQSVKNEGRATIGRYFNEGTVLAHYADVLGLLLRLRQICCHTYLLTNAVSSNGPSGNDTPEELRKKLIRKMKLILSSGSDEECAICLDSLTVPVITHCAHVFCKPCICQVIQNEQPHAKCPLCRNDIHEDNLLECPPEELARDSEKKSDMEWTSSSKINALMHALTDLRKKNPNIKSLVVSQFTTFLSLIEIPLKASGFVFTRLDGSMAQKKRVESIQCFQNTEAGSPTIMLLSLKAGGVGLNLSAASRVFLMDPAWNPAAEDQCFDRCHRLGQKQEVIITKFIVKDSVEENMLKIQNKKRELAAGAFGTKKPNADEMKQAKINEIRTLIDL
Chain of UniProt Q16774 (Q16774 whole entry, looked up): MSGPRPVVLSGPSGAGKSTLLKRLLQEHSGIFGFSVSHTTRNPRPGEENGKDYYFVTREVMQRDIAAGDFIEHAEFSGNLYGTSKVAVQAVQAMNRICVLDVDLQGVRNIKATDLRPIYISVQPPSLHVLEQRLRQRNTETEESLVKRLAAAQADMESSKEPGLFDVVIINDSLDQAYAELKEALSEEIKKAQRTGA
Chain of UniProt P09211 (P09211 whole entry, looked up): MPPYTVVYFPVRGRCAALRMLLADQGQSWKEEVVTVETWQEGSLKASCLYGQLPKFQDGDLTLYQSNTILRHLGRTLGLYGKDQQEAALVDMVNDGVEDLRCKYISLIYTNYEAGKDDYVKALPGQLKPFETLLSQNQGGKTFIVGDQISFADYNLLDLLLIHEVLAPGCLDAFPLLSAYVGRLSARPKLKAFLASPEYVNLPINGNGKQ
Chain of UniProt Q9ULT8 (Q9ULT8 whole entry, looked up): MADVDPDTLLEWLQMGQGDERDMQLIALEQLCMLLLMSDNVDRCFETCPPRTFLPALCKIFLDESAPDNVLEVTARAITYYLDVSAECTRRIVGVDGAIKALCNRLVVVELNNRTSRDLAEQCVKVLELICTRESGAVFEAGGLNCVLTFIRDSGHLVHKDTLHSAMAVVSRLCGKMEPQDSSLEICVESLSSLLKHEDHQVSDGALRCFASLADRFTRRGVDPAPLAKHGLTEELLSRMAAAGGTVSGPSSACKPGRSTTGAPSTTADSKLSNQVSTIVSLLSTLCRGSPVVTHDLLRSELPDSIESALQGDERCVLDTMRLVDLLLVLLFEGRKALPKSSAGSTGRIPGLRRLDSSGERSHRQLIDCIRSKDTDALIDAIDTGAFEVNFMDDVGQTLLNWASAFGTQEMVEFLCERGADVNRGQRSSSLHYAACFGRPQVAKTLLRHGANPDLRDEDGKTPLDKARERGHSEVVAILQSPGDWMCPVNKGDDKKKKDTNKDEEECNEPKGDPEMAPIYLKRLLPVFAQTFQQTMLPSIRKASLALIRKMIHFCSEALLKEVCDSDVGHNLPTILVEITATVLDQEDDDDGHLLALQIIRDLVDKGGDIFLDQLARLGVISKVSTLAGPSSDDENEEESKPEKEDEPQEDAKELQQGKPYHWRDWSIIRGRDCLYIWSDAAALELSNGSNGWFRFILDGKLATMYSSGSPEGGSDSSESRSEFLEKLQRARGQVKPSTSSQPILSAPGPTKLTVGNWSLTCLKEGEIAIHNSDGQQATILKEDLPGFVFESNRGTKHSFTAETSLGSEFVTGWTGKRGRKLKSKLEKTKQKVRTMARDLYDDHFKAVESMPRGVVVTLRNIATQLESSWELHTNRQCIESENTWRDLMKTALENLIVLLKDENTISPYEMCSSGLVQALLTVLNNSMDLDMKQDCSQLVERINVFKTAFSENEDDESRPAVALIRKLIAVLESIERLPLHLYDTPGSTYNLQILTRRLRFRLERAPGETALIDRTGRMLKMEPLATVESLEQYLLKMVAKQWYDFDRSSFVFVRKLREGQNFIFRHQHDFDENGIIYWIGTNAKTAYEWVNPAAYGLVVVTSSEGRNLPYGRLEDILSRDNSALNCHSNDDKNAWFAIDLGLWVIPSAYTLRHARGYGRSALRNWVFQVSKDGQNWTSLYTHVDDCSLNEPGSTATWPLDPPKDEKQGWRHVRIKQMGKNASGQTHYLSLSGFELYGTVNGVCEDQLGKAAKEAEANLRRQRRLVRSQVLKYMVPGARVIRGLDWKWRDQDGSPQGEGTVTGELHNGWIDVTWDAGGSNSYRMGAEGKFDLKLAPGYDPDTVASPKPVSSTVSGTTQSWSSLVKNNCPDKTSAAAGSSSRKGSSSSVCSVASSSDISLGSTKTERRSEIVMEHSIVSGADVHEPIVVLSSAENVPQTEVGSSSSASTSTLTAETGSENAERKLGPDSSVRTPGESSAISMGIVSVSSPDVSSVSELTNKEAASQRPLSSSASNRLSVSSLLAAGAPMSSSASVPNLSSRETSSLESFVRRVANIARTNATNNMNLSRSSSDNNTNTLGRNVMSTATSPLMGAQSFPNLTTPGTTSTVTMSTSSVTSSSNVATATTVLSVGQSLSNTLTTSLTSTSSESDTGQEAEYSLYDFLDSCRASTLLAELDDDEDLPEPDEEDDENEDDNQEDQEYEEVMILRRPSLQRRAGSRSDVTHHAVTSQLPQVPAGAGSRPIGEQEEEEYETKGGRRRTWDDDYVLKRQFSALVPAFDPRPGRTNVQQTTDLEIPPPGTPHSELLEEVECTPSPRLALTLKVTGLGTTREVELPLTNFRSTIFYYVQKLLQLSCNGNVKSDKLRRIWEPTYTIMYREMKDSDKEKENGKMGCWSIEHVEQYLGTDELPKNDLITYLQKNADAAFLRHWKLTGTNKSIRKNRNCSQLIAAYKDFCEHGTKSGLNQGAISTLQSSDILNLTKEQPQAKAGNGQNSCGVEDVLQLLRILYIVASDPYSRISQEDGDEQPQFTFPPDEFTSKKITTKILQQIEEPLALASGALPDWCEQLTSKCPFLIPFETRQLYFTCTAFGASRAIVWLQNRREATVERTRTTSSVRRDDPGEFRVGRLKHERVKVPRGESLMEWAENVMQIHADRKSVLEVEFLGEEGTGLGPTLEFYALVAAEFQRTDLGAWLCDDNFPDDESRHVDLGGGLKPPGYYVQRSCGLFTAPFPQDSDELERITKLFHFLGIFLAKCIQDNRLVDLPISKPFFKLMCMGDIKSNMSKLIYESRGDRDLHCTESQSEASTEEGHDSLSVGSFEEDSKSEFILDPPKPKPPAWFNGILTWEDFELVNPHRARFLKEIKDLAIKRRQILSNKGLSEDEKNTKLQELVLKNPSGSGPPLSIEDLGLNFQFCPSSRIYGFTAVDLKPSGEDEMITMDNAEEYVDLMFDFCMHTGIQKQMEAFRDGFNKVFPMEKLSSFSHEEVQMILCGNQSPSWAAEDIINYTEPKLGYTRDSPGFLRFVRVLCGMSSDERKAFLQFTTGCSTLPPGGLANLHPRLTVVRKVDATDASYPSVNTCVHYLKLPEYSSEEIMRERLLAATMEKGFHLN

Compound in one assay: CN1CCN(CCOc2cc(OC3CCOCC3)c3c(Nc4c(Cl)ccc5c4OCO5)ncnc3c2)CC1 [saracatinib]
As to the kind of experiment: log2 fold change, soluble protein after heating vs DMSO (PISA); higher = thermal stabilisation; K562 cells, 10 uM, 30 min; active = over 0.2 and 3.5 SD of the protein, either way, in both replicates (recomputed). In a few lines: (§1)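 K562 cells at 2×10^6 cells/mL were given 10 μM compound for 30 min. Aliquots then went through 3 min of heating across 48°C-58°C, were pooled, and were extracted in PBS with 0.5% NP-40 at 4°C, and the supernatant after 21,000xg for 90 min was quantified by TMTpro 16plex LC-MS/MS with channel sums equalised. Thermal stability relative to control samples, from duplicates, is given as log2 fold change.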
FIBP (UniProt O43427): the log2 fold change was -0.074.
Regarding HIP1 (UniProt O00291), the log2 fold change is 0.078.
In the case of IFT74 (UniProt Q96LB3), the log2 fold change is -0.079.
On to HECTD1 (UniProt Q9ULT8), for which the log2 fold change is -0.184.
Still for that read-out and setting: in the case of FMC1 (UniProt Q96HJ9) it was 0.139; in that of GUK1 isoform 2 (UniProt Q16774), 0.001; in that of FUBP3 (UniProt Q96I24), 0.012.
Still for that read-out and setting: in the case of FKBP7 (UniProt Q9Y680) it was 0.073; in that of GCLM (UniProt P48507), 0.012.
The same measure, in the same setting: in the case of FBXO6 (UniProt Q9NRD1) it was 0.042; in that of HTATIP2 isoform 3 (UniProt Q9BUP3), -0.016.
In the case of FDFT1 (UniProt P37268), the log2 fold change was 0.071.
The same measure, in the same setting: under HP1BP3 (UniProt Q5SSJ5) stands -0.045.
Same read-out and setting: under GCSH (UniProt P23434) stands -0.024; under IFRD1 (UniProt O00458), 0.026; under GATD1 (UniProt Q8NB37), 0.077.
Same read-out and setting: under HOOK3 (UniProt Q86VS8) stands -0.016.
With H3-3A (UniProt P84243), the log2 fold change was -0.094.
The same measure, in the same setting: in the case of GSTP1 (UniProt P09211) it was -0.011; in that of HNRNPUL1 (UniProt Q9BUJ2), -0.016; in that of HSPA8 (UniProt E9PK54), -0.058.
Take HMGCR isoform 3 (UniProt P04035): the log2 fold change was 0.002.
As for GSK3B isoform 2 (UniProt P49841), the log2 fold change was 0.012.
On the same count and under the same terms, in the case of HLTF (UniProt Q14527) it was -0.012.
The same measure, in the same setting: under GTF3C5 isoform 3 (UniProt Q9Y5Q8) stands 0.024; under HNRNPK isoform 2 (UniProt P61978), -0.057.
The same measure, in the same setting: in the case of IFNGR1 (UniProt P15260) it was 0.05; in that of ICAM1 (UniProt P05362), 0.035; in that of GTF2A2 (UniProt P52657), 0.034.
As to GLUD2 (UniProt P49448), the log2 fold change is 0.305 (active).
For GLIPR2 (UniProt Q9H4G4), the log2 fold change was 0.002.
Turning to HBQ1 (UniProt P09105), the log2 fold change is -0.029.
GSTO1 (UniProt P78417): the log2 fold change was 0.027.
Same read-out and setting: in the case of GNS (UniProt P15586) it was 0.014.

Compound in the next assay: CN1CCN(c2nc(C3=C(c4c[nH]c5ccccc45)C(=O)NC3=O)c3ccccc3n2)CC1 [sotrastaurin]
The assay is described as above. In a few lines: as §1
FIBP (UniProt O43427): the log2 fold change is -0.05.
As to HIP1 (UniProt O00291), the log2 fold change is -0.079.
Same read-out and setting: in the case of IFT74 (UniProt Q96LB3) it was -0.001.
Same read-out and setting: in the case of HECTD1 (UniProt Q9ULT8) it was -0.066; in that of FMC1 (UniProt Q96HJ9), 0.09.
Regarding GUK1 isoform 2 (UniProt Q16774), the log2 fold change is -0.223.
As for FUBP3 (UniProt Q96I24), the log2 fold change is 0.05.
Take FKBP7 (UniProt Q9Y680): the log2 fold change was 0.056.
On the same count and under the same terms, in the case of GCLM (UniProt P48507) it was -0.055.
Still for that read-out and setting: under FBXO6 (UniProt Q9NRD1) stands -0.085; under HTATIP2 isoform 3 (UniProt Q9BUP3), 0.023.
Still for that read-out and setting: under FDFT1 (UniProt P37268) stands 0.604 (active).
For HP1BP3 (UniProt Q5SSJ5), the log2 fold change was -0.071.
On the same count and under the same terms, under GCSH (UniProt P23434) stands 0.057; under IFRD1 (UniProt O00458), 0.242; under GATD1 (UniProt Q8NB37), 0.057.
Still for that read-out and setting: in the case of HOOK3 (UniProt Q86VS8) it was -0.166; in that of H3-3A (UniProt P84243), -0.356; in that of GSTP1 (UniProt P09211), 0.053.
Still for that read-out and setting: in the case of HNRNPUL1 (UniProt Q9BUJ2) it was 0.039; in that of HSPA8 (UniProt E9PK54), -0.054; in that of HMGCR isoform 3 (UniProt P04035), -0.287.
For the target GSK3B isoform 2 (UniProt P49841), the log2 fold change was 0.2.
The same measure, in the same setting: under HLTF (UniProt Q14527) stands 0.019.
As to GTF3C5 isoform 3 (UniProt Q9Y5Q8), the log2 fold change is -0.148.
The same measure, in the same setting: under HNRNPK isoform 2 (UniProt P61978) stands -0.037; under IFNGR1 (UniProt P15260), -0.038.
Take ICAM1 (UniProt P05362): the log2 fold change is 0.07.
GTF2A2 (UniProt P52657): the log2 fold change was 0.018.
As for GLUD2 (UniProt P49448), the log2 fold change is 0.056.
For GLIPR2 (UniProt Q9H4G4), the log2 fold change was -0.027.
On the same count and under the same terms, in the case of HBQ1 (UniProt P09105) it was 0.007.
As for GSTO1 (UniProt P78417), the log2 fold change is 0.094.
The same measure, in the same setting: under GNS (UniProt P15586) stands 0.041.

Compound in the next assay: CN1CC[C@H](c2c(O)cc(O)c3c(=O)cc(-c4ccccc4Cl)oc23)[C@H](O)C1 [alvocidib]
The assay is described as above. Put shortly: as §1
For FIBP (UniProt O43427), the log2 fold change is -0.01.
For HIP1 (UniProt O00291), the log2 fold change is -0.102.
Still for that read-out and setting: in the case of IFT74 (UniProt Q96LB3) it was 0.048; in that of HECTD1 (UniProt Q9ULT8), 0.111.
With FMC1 (UniProt Q96HJ9), the log2 fold change is 0.026.
GUK1 isoform 2 (UniProt Q16774): the log2 fold change was -0.092.
Take FUBP3 (UniProt Q96I24): the log2 fold change is 0.129.
On to FKBP7 (UniProt Q9Y680), for which the log2 fold change was 0.
Same read-out and setting: under GCLM (UniProt P48507) stands -0.126.
Still for that read-out and setting: in the case of FBXO6 (UniProt Q9NRD1) it was -0.092.
The same measure, in the same setting: in the case of HTATIP2 isoform 3 (UniProt Q9BUP3) it was -0.113; in that of FDFT1 (UniProt P37268), -0.033.
Turning to HP1BP3 (UniProt Q5SSJ5), the log2 fold change is 0.039.
With GCSH (UniProt P23434), the log2 fold change was 0.009.
The same measure, in the same setting: in the case of IFRD1 (UniProt O00458) it was 0.064; in that of GATD1 (UniProt Q8NB37), -0.084.
With HOOK3 (UniProt Q86VS8), the log2 fold change was 0.003.
For the target H3-3A (UniProt P84243), the log2 fold change was -0.063.
Still for that read-out and setting: in the case of GSTP1 (UniProt P09211) it was -0.051.
Consider HNRNPUL1 (UniProt Q9BUJ2), for which the log2 fold change was 0.082.
On the same count and under the same terms, in the case of HSPA8 (UniProt E9PK54) it was 0.332.
On to HMGCR isoform 3 (UniProt P04035), for which the log2 fold change is -0.021.
In the case of GSK3B isoform 2 (UniProt P49841), the log2 fold change is 0.052.
On the same count and under the same terms, under HLTF (UniProt Q14527) stands -0.036; under GTF3C5 isoform 3 (UniProt Q9Y5Q8), 0.036.
On the same count and under the same terms, under HNRNPK isoform 2 (UniProt P61978) stands -0.155; under IFNGR1 (UniProt P15260), 0.253.
For ICAM1 (UniProt P05362), the log2 fold change was -0.004.
The same measure, in the same setting: under GTF2A2 (UniProt P52657) stands -0.003; under GLUD2 (UniProt P49448), -0.017.
For the target GLIPR2 (UniProt Q9H4G4), the log2 fold change is 0.054.
As for HBQ1 (UniProt P09105), the log2 fold change was -0.034.
In the case of GSTO1 (UniProt P78417), the log2 fold change was -0.016.
On the same count and under the same terms, under GNS (UniProt P15586) stands -0.022.
